# Experimental data as given in PubChem BioAssay (NCATS).
# Results filed as inconclusive are left out. Entries that show only a call come without a potency. Calls of active or inactive are those of the source. Unless noted, calls follow the shape of the dose curve; as a rule, active = well fitted curve in the direction sought with a large enough effect; inconclusive = small, poorly fitted or top-dose-only effect, or another doubt; inactive = no such curve, though single readings can be large; an effect the other way counts as inactive or inconclusive.
# Key:
# [1] = Validation screen for small molecules that induce genotoxicity in human embryonic kidney (HEK293T) cells expressing luciferase-tagged ELG1 (AID 493106); also: potency is read from the fitted curve at half-maximal effect
# Summary of the method: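 In this validation screen, increased ELG1-luciferase signal flags compounds causing genetic stress. HEK293T reporter cells are treated 16 hr (37 °C, 5% CO2), developed with ONE-Glo for 30 min at room temperature, and imaged on a CCD-based reader.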
# [2] = target: Thyrotropin-releasing hormone receptor (Homo sapiens) (UniProt P34981); test: qHTS for Small Molecule Agonists and Allosteric Enhancers of Human TRH Receptor: Validation Screen for Agonists (AID 493127;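 active = calcium activation more than 3 SD above the typical response in the agonist read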;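 also: intracellular calcium rise by fluo-8 fluorescence before TRH EC20 addition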); conditions: TRH receptor agonist cell assay; at 2 µM; stronger effect = higher value
# Summary of the method: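 Kinetic fluorescence assay of agonist-induced calcium release: overnight-plated TRHR cells, room-temperature fluo-8 loading, baseline then compound addition with per-second reads.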
# [3] = Nrf2 qHTS screen for inhibitors: Validation (AID 493153; active = well fitted inhibition curve with a large enough effect in the main read-out, with a control signal flat, not every such curve was filed as active); conditions: Potency: luciferase luminescence; viability change: measured here: cytotoxicity max response
# Summary of the method: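 In this counterscreened reporter format, each well gives two signals: CellTiter-Fluor fluorescence for cytotoxicity and ARE-luciferase luminescence for Nrf2 function. A549 ARE_Fluc cells in 5% FBS OPTI-MEM were exposed to compound titrations for 18-24 h.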
# [4] = qHTS for Inhibitors of Cell Surface uPA Generation: Validation Assay (AID 493164);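 also: RAW 264.7 macrophage cells exposed to compound for 18 h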
# Summary of the method: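 Compounds are titrated over seven points (2.45 nM–38.3 uM final) onto pre-plated RAW 264.7 cells and incubated for 18 h. Retained intracellular ATP, measured with ATP-Lite, indicates blocked lethal factor entry.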
# [5] = target: Galactokinase (Homo sapiens) (UniProt P51570); test: qHTS Validation Assay for Inhibitors of Human Galactokinase (GALK) (AID 493189); also: potency is read from the fitted curve at half-maximal effect
# Summary of the method: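 Inhibition was measured as remaining ATP, detected by luciferase luminescence after a 1 h room-temperature reaction. Final conditions: 5 nM GALK, 100 uM galactose, 35 uM ATP, pH 8.0 HEPES buffer.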
# [6] = Validation screen for small molecules that induce DNA re-replication in SW480 colon adenocarcinoma cells (AID 504364); also: potency is read from the fitted curve at half-maximal effect
# Summary of the method: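 Hoechst-stained SW480 nuclei, imaged at 405 nm excitation after 48 hr compound exposure, were counted for elevated DNA content as the re-replication signal.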
# [7] = target: Peptidyl-prolyl cis-trans isomerase NIMA-interacting 1 (Homo sapiens) (UniProt Q13526); test: qHTS Validation Assay to Find Inhibitors of Pin1 (AID 504536; active = well fitted inhibition curve with a large enough effect in the polarisation, with a control signal flat, not every such curve was filed as active; the % refers to the polarisation; also: potency is read from the fitted curve at half-maximal effect)
# Summary of the method: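 Fluorescence polarization competition: compounds (titration) displace HiFluor-488-labeled Pin1-1b peptide from Pin1 (0.3 uM final) in pH 7.5 HEPES buffer with DTT, 10 min at room temperature; %Activity normalized to no-enzyme wells, curves fitted.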
# [8] = target: Phosphoglycerate kinase, glycosomal (Trypanosoma brucei brucei) (UniProt P07378); test: qHTS Validation Assay to Find Inhibitors of Phosphoglycerate Kinase (AID 504547); also: potency is read from the fitted curve at half-maximal effect
# Summary of the method: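 Compounds are pinned into the substrate/PGK mixture, and GAPDH (100nM final) is added to start the reaction by producing 1,3-BPG. After 60 minutes at room temperature, Kinase-Glo Plus is added and luminescence is measured 10 minutes later.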
# [9] = target: phosphoglycerate mutase (Leishmania major) (UniProt Q4Q090); test: qHTS Validation Assay to Find Inhibitors of Phosphoglycerate Mutase (AID 504548); also: series mostly up to about 58 µM
# Summary of the method: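 Lm PGAM at 1.25 nM final with substrate in 100 mM TEA pH 7.6, 5 mM MgCl2, 0.01% Tween-20; 45 min at room temperature. Kinase-GloPlus added, 10 min, end-point luminescence read.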
# [10] = target: ATPase family AAA domain-containing protein 5 (Homo sapiens) (UniProt Q96QE3); test: Validation screen for small molecules that inhibit ELG1-dependent DNA repair in human embryonic kidney (HEK293T) cells expressing luciferase-tagged ELG1 (AID 493107);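 also: cells co-treated with the DNA-damaging agent 5-fluorouridine alongside compound; series mostly up to about 46 µM; inhibitors lower the ELG1-luciferase luminescence signal; nearly all actives have a fitted effect of over 70% in size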
# Summary of the method: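 Compounds reducing 5-fluorouridine-driven ELG1-luciferase signal in HEK293T cells were scored; exposure lasted 16 hr at 37 °C with luminescence detected via ONE-Glo.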
# Chain of Galactokinase (Homo sapiens) (P51570 whole entry, looked up): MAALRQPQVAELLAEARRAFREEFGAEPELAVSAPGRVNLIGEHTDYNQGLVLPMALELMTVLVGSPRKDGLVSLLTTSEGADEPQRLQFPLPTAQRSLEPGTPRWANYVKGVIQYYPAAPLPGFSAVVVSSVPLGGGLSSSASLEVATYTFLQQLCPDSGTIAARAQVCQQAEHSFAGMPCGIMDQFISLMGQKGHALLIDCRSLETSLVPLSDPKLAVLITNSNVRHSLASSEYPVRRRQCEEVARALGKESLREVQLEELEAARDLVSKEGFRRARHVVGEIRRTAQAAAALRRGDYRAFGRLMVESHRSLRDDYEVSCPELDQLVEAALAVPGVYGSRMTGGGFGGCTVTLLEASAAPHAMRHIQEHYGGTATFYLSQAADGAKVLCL
# Chain of phosphoglycerate mutase (Leishmania major) (Q4Q090 1-553): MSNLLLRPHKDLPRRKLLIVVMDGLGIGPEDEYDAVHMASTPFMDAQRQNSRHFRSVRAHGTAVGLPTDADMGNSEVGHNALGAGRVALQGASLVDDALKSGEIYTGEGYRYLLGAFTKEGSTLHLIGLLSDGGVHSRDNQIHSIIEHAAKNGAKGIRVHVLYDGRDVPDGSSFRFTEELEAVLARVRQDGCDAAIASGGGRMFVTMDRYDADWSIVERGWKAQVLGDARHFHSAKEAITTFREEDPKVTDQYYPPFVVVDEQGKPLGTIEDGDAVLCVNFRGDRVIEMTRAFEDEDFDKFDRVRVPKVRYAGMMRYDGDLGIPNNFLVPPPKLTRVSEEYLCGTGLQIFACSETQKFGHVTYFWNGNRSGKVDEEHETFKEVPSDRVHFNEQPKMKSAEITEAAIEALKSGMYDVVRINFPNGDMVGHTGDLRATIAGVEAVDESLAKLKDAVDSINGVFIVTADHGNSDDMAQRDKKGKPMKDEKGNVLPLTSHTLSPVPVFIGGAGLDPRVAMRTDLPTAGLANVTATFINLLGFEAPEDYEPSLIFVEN
# Chain of Thyrotropin-releasing hormone receptor (Homo sapiens) (P34981 whole entry, looked up): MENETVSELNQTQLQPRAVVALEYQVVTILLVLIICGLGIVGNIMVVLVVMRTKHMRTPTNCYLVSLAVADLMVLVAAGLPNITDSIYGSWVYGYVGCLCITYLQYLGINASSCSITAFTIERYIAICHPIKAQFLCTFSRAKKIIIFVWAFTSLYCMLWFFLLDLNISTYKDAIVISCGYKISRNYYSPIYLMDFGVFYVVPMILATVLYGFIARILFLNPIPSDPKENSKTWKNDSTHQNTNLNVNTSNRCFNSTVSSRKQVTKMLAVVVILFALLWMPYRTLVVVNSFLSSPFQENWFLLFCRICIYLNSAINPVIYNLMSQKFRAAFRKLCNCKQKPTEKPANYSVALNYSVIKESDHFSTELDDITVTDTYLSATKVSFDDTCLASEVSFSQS
# Chain of Phosphoglycerate kinase, glycosomal (Trypanosoma brucei brucei) (P07378 whole entry, looked up): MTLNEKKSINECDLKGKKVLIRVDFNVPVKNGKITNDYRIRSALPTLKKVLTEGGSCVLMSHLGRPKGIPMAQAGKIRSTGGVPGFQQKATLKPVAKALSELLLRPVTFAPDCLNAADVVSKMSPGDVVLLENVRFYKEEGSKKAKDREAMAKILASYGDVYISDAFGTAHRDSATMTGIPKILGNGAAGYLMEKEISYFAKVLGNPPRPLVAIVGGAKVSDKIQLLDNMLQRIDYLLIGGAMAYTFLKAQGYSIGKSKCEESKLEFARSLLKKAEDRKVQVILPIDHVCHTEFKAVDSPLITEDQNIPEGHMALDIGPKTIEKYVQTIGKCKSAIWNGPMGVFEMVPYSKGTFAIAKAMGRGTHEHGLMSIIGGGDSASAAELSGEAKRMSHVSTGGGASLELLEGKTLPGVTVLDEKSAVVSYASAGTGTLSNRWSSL
# Chain of Peptidyl-prolyl cis-trans isomerase NIMA-interacting 1 (Homo sapiens) (Q13526 whole entry, looked up): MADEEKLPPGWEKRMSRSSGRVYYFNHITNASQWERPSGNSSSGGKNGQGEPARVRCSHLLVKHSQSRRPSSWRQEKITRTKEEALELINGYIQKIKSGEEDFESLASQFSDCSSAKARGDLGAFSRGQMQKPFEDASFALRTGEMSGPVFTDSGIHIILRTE
# Chain of ATPase family AAA domain-containing protein 5 (Homo sapiens) (Q96QE3 whole entry, looked up, the tested form may be a part): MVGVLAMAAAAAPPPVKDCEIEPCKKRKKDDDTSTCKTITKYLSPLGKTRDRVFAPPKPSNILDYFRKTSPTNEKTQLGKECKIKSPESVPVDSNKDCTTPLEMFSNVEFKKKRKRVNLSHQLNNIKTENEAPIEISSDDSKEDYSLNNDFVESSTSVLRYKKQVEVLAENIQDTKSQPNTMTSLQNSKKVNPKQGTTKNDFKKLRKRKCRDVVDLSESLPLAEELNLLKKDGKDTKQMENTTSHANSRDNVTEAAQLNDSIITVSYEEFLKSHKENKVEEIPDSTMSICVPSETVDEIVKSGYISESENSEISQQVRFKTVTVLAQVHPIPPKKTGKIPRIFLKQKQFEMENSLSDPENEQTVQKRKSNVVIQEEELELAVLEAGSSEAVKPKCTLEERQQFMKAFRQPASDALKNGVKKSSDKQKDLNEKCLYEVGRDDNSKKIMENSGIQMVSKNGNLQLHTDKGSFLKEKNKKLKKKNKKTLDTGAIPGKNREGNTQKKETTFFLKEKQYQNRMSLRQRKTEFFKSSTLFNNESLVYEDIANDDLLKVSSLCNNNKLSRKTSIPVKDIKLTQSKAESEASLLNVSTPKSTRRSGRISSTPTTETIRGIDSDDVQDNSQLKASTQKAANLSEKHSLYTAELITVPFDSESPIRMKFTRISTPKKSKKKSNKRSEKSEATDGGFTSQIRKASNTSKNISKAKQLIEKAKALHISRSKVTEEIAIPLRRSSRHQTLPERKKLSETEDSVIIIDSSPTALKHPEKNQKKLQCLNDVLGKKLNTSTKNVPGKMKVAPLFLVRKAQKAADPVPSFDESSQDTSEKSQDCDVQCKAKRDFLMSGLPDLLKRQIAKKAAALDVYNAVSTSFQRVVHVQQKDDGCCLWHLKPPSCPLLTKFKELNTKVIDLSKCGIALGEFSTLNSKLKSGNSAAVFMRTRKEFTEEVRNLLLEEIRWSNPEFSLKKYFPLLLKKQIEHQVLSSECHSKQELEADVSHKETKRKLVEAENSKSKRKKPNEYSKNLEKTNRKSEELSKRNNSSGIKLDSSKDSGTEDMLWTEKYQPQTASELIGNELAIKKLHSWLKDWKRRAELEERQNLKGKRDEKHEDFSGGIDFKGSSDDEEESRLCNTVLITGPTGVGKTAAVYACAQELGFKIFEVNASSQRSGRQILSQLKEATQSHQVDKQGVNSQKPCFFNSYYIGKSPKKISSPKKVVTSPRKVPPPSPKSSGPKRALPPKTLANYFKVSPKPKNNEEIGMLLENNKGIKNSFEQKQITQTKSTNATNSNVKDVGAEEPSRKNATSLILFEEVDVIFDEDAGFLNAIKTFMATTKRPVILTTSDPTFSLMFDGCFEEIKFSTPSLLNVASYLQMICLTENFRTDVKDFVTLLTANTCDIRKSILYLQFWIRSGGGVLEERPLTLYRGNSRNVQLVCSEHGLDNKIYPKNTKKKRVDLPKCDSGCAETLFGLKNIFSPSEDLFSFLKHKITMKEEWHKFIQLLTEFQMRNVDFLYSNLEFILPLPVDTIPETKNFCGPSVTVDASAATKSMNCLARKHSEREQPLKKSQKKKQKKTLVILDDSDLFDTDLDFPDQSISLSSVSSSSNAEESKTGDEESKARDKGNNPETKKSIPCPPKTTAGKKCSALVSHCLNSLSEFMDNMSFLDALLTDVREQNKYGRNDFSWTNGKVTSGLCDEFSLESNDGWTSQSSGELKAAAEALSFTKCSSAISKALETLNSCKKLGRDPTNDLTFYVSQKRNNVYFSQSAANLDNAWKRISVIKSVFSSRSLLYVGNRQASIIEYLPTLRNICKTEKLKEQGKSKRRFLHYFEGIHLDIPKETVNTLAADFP
SMILES,Potency [1],activation [2],Potency [3],viability change [3] [%],outcome [4],Potency [5],Potency [6],Potency [7],Potency [8],outcome [9],Potency [10]
NC(=O)OCC(COC(N)=O)c1ccccc1,inactive,0.5% (inactive),inactive,2.5,inactive,inactive,inactive,inactive,inactive,inactive,
CC[N+](CC)(CC)CCOc1cccc(OCC[N+](CC)(CC)CC)c1OCC[N+](CC)(CC)CC,inactive,,inactive,5.55,inactive,inactive,inactive,inactive,inactive,inactive,
COc1ccc2[nH]cc(CCNC(C)=O)c2c1,inactive,-2.38% (inactive),inactive,-12.9,inactive,inactive,inactive,inactive,inactive,inactive,
Nc1nc2c(ncn2COC(CO)CO)c(=O)[nH]1,inactive,0.625% (inactive),inactive,2.85,inactive,inactive,inactive,inactive,inactive,inactive,
COc1ccccc1OCC(O)CN1CCN(CC(=O)Nc2c(C)cccc2C)CC1 (centres undefined),inactive,0.375% (inactive),inactive,-3.01,inactive,inactive,inactive,inactive,inactive,inactive,
NCCS(=O)(=O)O,inactive,1.12% (inactive),inactive,-6.75,inactive,inactive,inactive,inactive,inactive,inactive,
NS(=O)(=O)c1cc2c(cc1Cl)NCNS2(=O)=O,inactive,0.938% (inactive),inactive,-1.09,inactive,inactive,inactive,inactive,inactive,inactive,
CN1CCN2c3ccccc3Cc3ccccc3C2C1 (centres undefined),inactive,-4.88% (inactive),inactive,-3.01,,,inactive,inactive,,,
CC(C)NCC(O)COc1ccc(CCOCC2CC2)cc1 (centres undefined),inactive,,inactive,-1.98,inactive,inactive,inactive,inactive,inactive,inactive,
Clc1ccc2c(c1)C(N1CCNCC1)=Nc1ccccc1O2,inactive,4.19% (inactive),,,inactive,inactive,inactive,inactive,inactive,inactive,
COC(=O)Nc1nc2ccc(C(=O)c3cccs3)cc2[nH]1,2310 nM (active),,inactive,-18.1,inactive,inactive,116 nM (active),inactive,inactive,inactive,
O=C(CCCN1CCC(O)(c2ccc(Cl)cc2)CC1)c1ccc(F)cc1,inactive,4.81% (inactive),inactive,2.46,inactive,inactive,inactive,inactive,inactive,inactive,
Cc1ccccc1N1C(=O)c2cc(S(N)(=O)=O)c(Cl)cc2NC1C (centres undefined),inactive,,inactive,10.1,inactive,inactive,inactive,inactive,inactive,inactive,
Fc1ccc([C@@H]2CCNC[C@H]2COc2ccc3c(c2)OCO3)cc1,inactive,7.94% (inactive),inactive,10.5,inactive,inactive,inactive,inactive,inactive,inactive,
CCCNCC(O)COc1ccccc1C(=O)CCc1ccccc1 (centres undefined),inactive,4% (inactive),,,inactive,inactive,inactive,inactive,inactive,inactive,
Nc1nnc(-c2cccc(Cl)c2Cl)c(N)n1,inactive,0.938% (inactive),inactive,-4.23,inactive,inactive,inactive,inactive,inactive,inactive,
N[C@@H](Cc1c[nH]c2ccc(O)cc12)C(=O)O,inactive,0.125% (inactive),inactive,-8.24,inactive,inactive,inactive,inactive,inactive,inactive,
Cc1ccc(C(=O)Nc2ccc(S(=O)(=O)O)c3cc(S(=O)(=O)O)cc(S(=O)(=O)O)c23)cc1NC(=O)c1cccc(NC(=O)Nc2cccc(C(=O)Nc3cc(C(=O)Nc4ccc(S(=O)(=O)O)c5cc(S(=O)(=O)O)cc(S(=O)(=O)O)c45)ccc3C)c2)c1,inactive,0.688% (inactive),inactive,-15.2,inactive,17800 nM (active),inactive,426 nM (active),2690 nM (active),inactive,
Clc1ccccc1C(c1ccccc1)(c1ccccc1)n1ccnc1,inactive,-13.1% (inactive),,,inactive,inactive,inactive,inactive,inactive,inactive,
CC(C)(Oc1ccc(C2CC2(Cl)Cl)cc1)C(=O)O (centres undefined),inactive,,inactive,9.29,inactive,inactive,inactive,inactive,inactive,inactive,
Cn1c(=O)c2c(ncn2C)n(C)c1=O,inactive,,inactive,-2.67,inactive,,inactive,inactive,,,
O=c1[nH]cc(F)c(=O)[nH]1,,0.812% (inactive),,,inactive,inactive,inactive,inactive,inactive,inactive,inactive
